This is an account of results in PubChem BioAssay (Tox21).

Records with an inconclusive call do not appear. A call without a number means that no potency is given here. Calls of active or inactive are those of the source. Calls come from the whole dose curve.

D(2) dopamine receptor (Homo sapiens), sequence (P14416 whole entry, looked up): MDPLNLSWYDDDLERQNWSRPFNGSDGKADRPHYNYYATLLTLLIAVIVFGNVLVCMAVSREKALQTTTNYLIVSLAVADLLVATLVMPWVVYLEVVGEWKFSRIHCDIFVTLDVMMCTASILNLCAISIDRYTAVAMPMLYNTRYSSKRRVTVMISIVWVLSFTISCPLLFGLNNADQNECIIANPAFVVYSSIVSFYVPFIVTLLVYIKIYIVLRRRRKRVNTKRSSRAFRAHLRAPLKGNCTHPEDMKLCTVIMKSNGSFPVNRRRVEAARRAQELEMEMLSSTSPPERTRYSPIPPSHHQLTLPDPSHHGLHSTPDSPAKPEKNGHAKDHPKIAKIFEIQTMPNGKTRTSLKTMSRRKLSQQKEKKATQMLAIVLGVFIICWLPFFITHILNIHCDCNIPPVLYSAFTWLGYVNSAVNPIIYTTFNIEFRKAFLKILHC

This experiment addresses D(2) dopamine receptor (Homo sapiens) (UniProt P14416). The experiment in a line: Dopamine D2 receptor (DRD2) small molecule agonists, cell-based qHTS assay (AID 1963594). Note: nearly all actives have a fitted effect of over 35% in size. Particulars: HEK293-DRD2 cAMP HTRF, agonist mode, 30 min; series mostly up to 92.4 µM. The text has this:
National Center for Advancing Translational Sciences [NCATS]
Division of Preclinical Innovation [DPI]
U.S. Environmental Protection Agency [EPA]
National Institutes of Environmental Health Sciences [NIEHS]
National Toxicology Program [NTP]
U.S. Food and Drug Administration [FDA]
DRD2 is the D2 subtype of the dopamine receptor, which is coupled to Gi subtype of G protein-coupled receptor. This G protein-coupled receptor inhibits adenylyl cyclase activity. The DRD2-HEK293 cell line stably expressing D2 dopamine receptor can be used for screening agonists and antagonists of interactions between D2 and its ligands. The Hek293-DRD2 cAMP assay is based on HTRF technology. It measures changes of cAMP accumulation in response to Gi coupled GPCR activation or inhibition.
Tox21 Assay Protocol Summary:
DRD2-Hek293 cells were dispensed at 600 cells/3uL/well in 1536-well white plates using a Multidrop Dispenser. After the assay plates were incubated at a 37 C/5% CO2 incubator for 24 h, 1 uL of Ro20-1724 at final concentration of 0.1 mM was transferred to the assay plate by a Flying Reagent Dispenser. Following Ro20-1724 addition, 23 nL of compound dissolved in DMSO, positive controls or DMSO only was added to the assay plates via Wako pintool station. The assay plates were incubated at room temperature for 10 min. Next, 1 uL of NKH477 at 200nM was added into the plates. After the assay plates were incubated at room temperature for an additional 30 min, 2.5 ul/well of cAMP-d2 and 2.5 ul/well of anti-cAMP-cryptate were added respectively into the assay plates using a Flying Reagent Dispenser. The plates were incubated at room temperature for 1 h. The fluorescence intensity in the plates was measured at 340 nm excitation and 665 & 620 nm emission by an Envision plate reader.
Background: In qHTS, concentration-response curves come from the screen itself.
With `NC(=O)O`, the Potency entry was “inactive”.

In the case of `c1ccc(Nc2ccc3ccccc3c2)cc1`, the Potency entry was “inactive”.

Turning to `CC1(C)[C@H](C(=O)O[C@H](C#N)c2cccc(Oc3ccccc3)c2)[C@@H]1/C=C(\Cl)C(F)(F)F`, the Potency entry was “inactive”. Then `O=S(=O)(c1ccc(O)cc1)c1ccc(O)cc1`, with “inactive”; and `O=C(Cl)OCc1ccccc1`, with “inactive”.

For `C[Si](Cn1cncn1)(c1ccc(F)cc1)c1ccc(F)cc1`, the Potency result is “inactive”. For `O=[N+]([O-])/N=C1\NCCN1Cc1ccc(Cl)nc1` the value was “inactive”; for `N#CCNCC#N`, “inactive”; for `O=[N+]([O-])c1cccc(O)c1`, “inactive”. For `CC(C)OS(C)(=O)=O` the value was “inactive”; for `O=S1OCC2C(CO1)C1(Cl)C(Cl)=C(Cl)C2(Cl)C1(Cl)Cl` (stereo not given), “inactive”. With `Nc1nc(N)nc(NC2CC2)n1`, the Potency entry was “inactive”. Then `CN(C)C(=O)C(c1ccccc1)c1ccccc1`, with “inactive”; and `CN(C)P(=O)(N(C)C)N(C)C`, with “inactive”; and `O=C(O)c1ccccc1O`, with “inactive”. For `Nc1ccc(-c2ccc(N)cc2)cc1` the value was “inactive”.

With `CC(C)(C#N)N=NC(C)(C)C#N`, the Potency entry was “inactive”. Then `CC(C)(C)C(=O)Cl`, with “inactive”; and `CCC(=O)OC1(c2ccccc2)CCN(C)CC1`, with “inactive”. With `CN(C)N`, the Potency result was “inactive”. Then `CC(=O)[C@H]1CC[C@H]2[C@@H]3CC[C@H]4C[C@](C)(O)CC[C@]4(C)[C@H]3CC[C@]12C`, with “inactive”. For `CN(C)C(=S)SSC(=S)N(C)C` the value was “inactive”. Then `OCC(Br)CBr` (stereo not given), with “inactive”; and `O=c1n(Cl)c(=O)n(Cl)c(=O)n1Cl`, with “inactive”; and `N#CCCCCC#N`, with “inactive”. Consider `Oc1cc(Cl)ccc1Cl`, for which the Potency result was “inactive”.

Consider `CCCCCCCCCCCCBr`, for which the Potency entry was “inactive”. For the molecule `Cc1ccc(Cl)c(O)c1`, the Potency entry is “inactive”.

`O=c1[nH]c(=O)[nH]c(=O)[nH]1`: the Potency result is “inactive”. In the case of `CCOC(=O)C(c1c(O)c2ccccc2oc1=O)c1c(O)c2ccccc2oc1=O`, the Potency entry was “inactive”.

Consider `NNC(=O)c1ccccc1`, for which the Potency result was “inactive”. For `CCC(Cl)[N+](=O)[O-]` (stereo not given) the value was “inactive”; for `CC(C)COC(=O)c1ccccc1C(=O)OCC(C)C`, “inactive”; for `COP(N)(=O)SC` (stereo not given), “inactive”. On to `CCCCCCCCC(=O)NCc1ccc(O)c(OC)c1`, for which the Potency entry was “inactive”.

As for `CC(O)CN(CC(C)O)CC(C)O` (stereo not given), the Potency result is “inactive”. As to `COP(=S)(OC)SCN1C(=O)c2ccccc2C1=O`, the Potency entry is “inactive”. `CC(C)OC(=S)S`: the Potency result was “inactive”. Then `S=C=S`, with “inactive”; and `CCN(CC)C(=O)SCc1ccc(Cl)cc1`, with “inactive”.
